{
  "source": "PubChem BioAssay (NCATS)",
  "key": {"[1]": {"assay": "qHTS assay for measurement of the activity of small molecule inhibitors on Zika virus induced Caspase-3 activity in human iPSC derived neural progenitor cells (hNPCs) (AID 1224857); note: nearly all actives have a fitted effect of over 65% in size", "conditions": "hNPCs ZIKV-induced caspase-3/7, Caspase-Glo luminescence, 6 h; series mostly up to 45.7 µM", "how_it_was_run": "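Human iPSC-derived neural progenitor cells pretreated 1 hr with compounds, then infected with Zika virus (2 FFU/cell) for 6 hours at 37 C. Caspase-3/7 measured by Caspase-Glo luminescence; % inhibition calculated from induction scaled to uninfected (0%) and infected (100%) wells.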"}, "[2]": {"assay": "qHTS assay for measurement of the activity of small molecule inhibitors on Zika virus induced Caspase-3 activity in human astrocytoma cells (AID 1224859)", "conditions": "SNB-19 ZIKV-induced caspase-3/7, luminescence, 6 h; series mostly up to 45.7 µM", "how_it_was_run": "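SNB-19 astrocytoma cells, 250/well, pretreated 1 h with compounds, then Zika virus at 2 FFU/cell for 6 h at 37 C; Caspase-Glo 3/7 luminescence after 30 min; percent inhibition normalised to uninfected and infected controls.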"}, "[3]": {"assay": "qHTS assay to identify small molecule inhibitors of chordoma cells - UCH-1 (AID 1259355); note: nearly all actives have a fitted effect of over 55% in size; note: potency is the fitted concentration of half-maximal effect", "conditions": "UCH-1 chordoma viability, CellTiter-Glo, 48 h, combination, with auranofin plus four topoisomerase inhibitors; series mostly up to 46.1 µM", "how_it_was_run": "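Cells (800/well) were seeded and left overnight at 37 C, 5% CO2, then treated with drugs at 15 concentrations plus a combination mix of auranofin, camptothecin, doxorubicin, rubitecan and topotecan. Viability after 48hr was read by CellTiter-Glo luminescence.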"}},
  "note": "Records with an inconclusive call do not appear. Entries that show only a call come without a potency. Calls of active or inactive are those of the source. Calls come from the whole dose curve; as a rule, active = well fitted curve in the direction sought with a large enough effect; inconclusive = small, poorly fitted or top-dose-only effect, or another doubt; inactive = no such curve, though single readings can be large; an effect the other way counts as inactive or inconclusive.",
  "data": [
    {"smiles": "C[C@]12CCC(=O)C=C1CC[C@@H]1[C@@H]2CC[C@@]2(C)[C@H]1CC[C@]2(O)C(=O)CO", "values": [
      {"measurement": "outcome", "setting": "[1]", "value": "inactive"},
      {"measurement": "outcome", "setting": "[2]", "value": "inactive"},
      {"measurement": "Potency", "setting": "[3]", "value": "inactive"}
    ]},
    {"smiles": "CN(C)[C@@H]1C(=O)C(C(N)=O)=C(O)[C@@]2(O)C(=O)C3=C(O)c4c(O)ccc(Cl)c4[C@@H](O)[C@H]3C[C@@H]12", "values": [
      {"measurement": "outcome", "setting": "[1]", "value": "inactive"},
      {"measurement": "outcome", "setting": "[2]", "value": "inactive"},
      {"measurement": "Potency", "setting": "[3]", "value": "inactive"}
    ]},
    {"smiles": "CN(C)CCN(Cc1cccs1)c1ccccn1", "values": [
      {"measurement": "outcome", "setting": "[1]", "value": "inactive"},
      {"measurement": "outcome", "setting": "[2]", "value": "inactive"},
      {"measurement": "Potency", "setting": "[3]", "value": "inactive"}
    ]},
    {"smiles": "CCN(CC)CCCN(c1ccccc1)C1Cc2ccccc2C1", "values": [
      {"measurement": "outcome", "setting": "[1]", "value": "inactive"},
      {"measurement": "outcome", "setting": "[2]", "value": "inactive"},
      {"measurement": "Potency", "setting": "[3]", "value": "31.6 µM (active)"}
    ]},
    {"smiles": "Cc1ccc(S(=O)(=O)NC(=O)NN2CCCCCC2)cc1", "values": [
      {"measurement": "outcome", "setting": "[1]", "value": "inactive"},
      {"measurement": "outcome", "setting": "[2]", "value": "inactive"},
      {"measurement": "Potency", "setting": "[3]", "value": "inactive"}
    ]},
    {"smiles": "O=C(O)CCCCCCCC(=O)O", "values": [
      {"measurement": "outcome", "setting": "[1]", "value": "inactive"},
      {"measurement": "outcome", "setting": "[2]", "value": "inactive"},
      {"measurement": "Potency", "setting": "[3]", "value": "inactive"}
    ]},
    {"smiles": "C[N+](C)(C)CCOC(N)=O", "values": [
      {"measurement": "outcome", "setting": "[1]", "value": "inactive"},
      {"measurement": "outcome", "setting": "[2]", "value": "inactive"},
      {"measurement": "Potency", "setting": "[3]", "value": "inactive"}
    ]},
    {"smiles": "NC(Cc1ccc(Cl)cc1)C(=O)O", "note": "(configuration not stated)", "values": [
      {"measurement": "outcome", "setting": "[1]", "value": "inactive"},
      {"measurement": "outcome", "setting": "[2]", "value": "inactive"},
      {"measurement": "Potency", "setting": "[3]", "value": "inactive"}
    ]},
    {"smiles": "CNCCCN1c2ccccc2CCc2ccccc21", "values": [
      {"measurement": "outcome", "setting": "[1]", "value": "inactive"},
      {"measurement": "outcome", "setting": "[2]", "value": "inactive"},
      {"measurement": "Potency", "setting": "[3]", "value": "inactive"}
    ]},
    {"smiles": "CC(=O)OC(C)C[N+](C)(C)C", "note": "(configuration not stated)", "values": [
      {"measurement": "outcome", "setting": "[1]", "value": "inactive"},
      {"measurement": "outcome", "setting": "[2]", "value": "inactive"},
      {"measurement": "Potency", "setting": "[3]", "value": "inactive"}
    ]},
    {"smiles": "C[C@H](CS)C(=O)N1CCC[C@H]1C(=O)O", "values": [
      {"measurement": "outcome", "setting": "[1]", "value": "inactive"},
      {"measurement": "outcome", "setting": "[2]", "value": "inactive"},
      {"measurement": "Potency", "setting": "[3]", "value": "inactive"}
    ]},
    {"smiles": "COC(=O)[C@H]1[C@H]2C[C@@H]3c4[nH]c5cc(OC)ccc5c4CCN3C[C@H]2C[C@@H](OC(=O)c2cc(OC)c(OC)c(OC)c2)[C@@H]1OC", "values": [
      {"measurement": "outcome", "setting": "[1]", "value": "inactive"},
      {"measurement": "outcome", "setting": "[2]", "value": "inactive"},
      {"measurement": "Potency", "setting": "[3]", "value": "inactive"}
    ]},
    {"smiles": "CCn1nc(C(=O)O)c(=O)c2cc3c(cc21)OCO3", "values": [
      {"measurement": "outcome", "setting": "[1]", "value": "inactive"},
      {"measurement": "outcome", "setting": "[2]", "value": "inactive"},
      {"measurement": "Potency", "setting": "[3]", "value": "inactive"}
    ]},
    {"smiles": "O=C1CC2(CCCC2)CC(=O)N1CCCCN1CCN(c2ncccn2)CC1", "values": [
      {"measurement": "outcome", "setting": "[1]", "value": "inactive"},
      {"measurement": "outcome", "setting": "[2]", "value": "inactive"},
      {"measurement": "Potency", "setting": "[3]", "value": "inactive"}
    ]}
  ]
}
